Sampled rows, rich in hits. Any-hit rate of the full collection: about 3.5%.
FBW7 activator: human FBW7 E3 ligase activation, primary screen. Q969H0. AlphaScreen FBW7–phospho-cyclin E peptide binding, activator screen. normalized activity (activation), % at 26.1 µM. actives 0.13% (n = 650,000); in the data active = normalized activity above about 1.9%;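 also: purified mutant Fbw7 with reduced substrate affinity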
GPR151 ag: activates the human receptor GPR151 | actives 1% (n = 650,000) | Q8TDV0 | PathHunter beta-arrestin GPR151 cells, luminescence | activation, % at 11.2 µM; in the data active = activation above about 4.9%;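 also: 0% = median of compound wells and 100% = cells with positive control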
MITF primary: inhibitors of human MITF. actives 0.91% (n = 650,000). inhibition, % at 2.6 µM. AlphaScreen MITF homodimerization, bead proximity signal. O75030. AID 1259374; in the data active = inhibition above about 50%;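 also: 0% = vehicle wells with protein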
Target sequence (O75030 whole entry, looked up): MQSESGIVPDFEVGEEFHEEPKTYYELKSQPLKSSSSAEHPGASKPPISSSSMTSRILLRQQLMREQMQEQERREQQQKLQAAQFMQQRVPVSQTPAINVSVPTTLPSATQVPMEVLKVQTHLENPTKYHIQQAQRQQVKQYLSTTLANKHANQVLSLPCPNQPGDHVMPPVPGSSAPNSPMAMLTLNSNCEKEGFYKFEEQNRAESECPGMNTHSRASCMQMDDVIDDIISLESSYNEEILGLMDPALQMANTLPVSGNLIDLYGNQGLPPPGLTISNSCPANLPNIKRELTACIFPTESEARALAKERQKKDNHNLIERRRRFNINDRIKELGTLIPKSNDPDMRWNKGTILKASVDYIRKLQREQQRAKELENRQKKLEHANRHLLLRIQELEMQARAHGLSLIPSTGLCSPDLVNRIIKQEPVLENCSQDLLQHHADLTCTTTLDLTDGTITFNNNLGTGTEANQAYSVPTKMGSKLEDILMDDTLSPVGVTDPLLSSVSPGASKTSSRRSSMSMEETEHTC
TEAD-YAP block: TEAD-YAP interaction inhibition | actives 1.4% (n = 640,000) | inhibition, % at 9.12 µM | HEK-TIYL cells, TEAD-Gal4/YAP UAS-luciferase luminescence | AID 1259422; in the data active = inhibition above about 32%;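 also: 0% = median of test compound wells and 100% = reference inhibitor wells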
Active calls of the source: *.

SMILES	FBW7 activator	GPR151 ag	MITF primary	TEAD-YAP block
N#CC(NC(=O)c1ccc(Cl)cc1)=C(Cl)Cl	0.7	-0.7	32.0	37.2*
COc1ccc(NS(=O)(=O)c2ccc(-c3ccc(S(=O)(=O)Nc4ccc(OC)cc4OC)cc3)cc2)c(OC)c1	0.1	-1.1	11.2	-9.5
CCn1cc(CNC(=O)c2ccc([N+](=O)[O-])cc2)c(C)n1	-0.1	0.7	0.7	-2.9
Cc1ccc(NC(=O)Nc2ccccc2)cc1	0.2	-5.5	10.4	-62.9
CCN(CC)c1ccc2cc(-c3ccccn3)c(=O)oc2c1	2.7*	-8.7	-66.2	92.8*
Cc1cccc(OCC(=O)Nc2nccs2)c1C	-0.1	-4.6	7.2	32.0*
CCc1ccc(C(=O)/C=C/Nc2cccc(O)c2)cc1	-0.1	2.7	-29.1	96.4*
CCN(CC)S(=O)(=O)c1ccc(-c2csc(=Nc3ccc(F)cc3)n2CCc2ccc(OC)cc2)cc1	0.1	-0.1	15.6	-2.5
C=CCOc1ccc(/C(O)=C2\C(=O)C(=O)N(c3nc(C)c(C(=O)OC)s3)C2c2ccc(C(C)C)cc2)c(C)c1 (stereo not given)	-0.1	-0.2	-3.9	-5.0
COc1ccc(/C=C2\SC(=O)NC2=Nc2ccc(C)cc2)c(OC)c1	-0.2	0.9	-3.7	57.6*
COc1ccc(-c2ccc(C)c(NC(=O)Cc3ccc(OC)c(OC)c3)c2)nn1	1.2	0.1	9.8	63.9*
Cc1cnc(Nc2ccc(N3CCNCC3)cc2)cc1Nc1ccccc1C(N)=O	0.2	-1.3	18.2	32.8*
COc1ccc(C(=O)/C=C/Nc2cccc(O)c2)cc1	-0.2	-5.6	-2.4	87.0*
O=C1Nc2ccccc2/C1=N\N=C1/SCC(=O)N1c1ccc(O)cc1	0.1	3.3	7.4	50.0*
COc1ccc(C(c2sc3nc(C)nn3c2O)N2CCN(C(C)=O)CC2)c(OC)c1 (stereo not given)	0.1	0.3	16.4	8.1
Cc1c(C(=O)N2CCN(c3cccc(Cl)c3)CC2)sc2nc[nH]c(=O)c12	-0.1	0.0	-8.7	48.0*
COc1cc(NS(=O)(=O)c2ccc3c(c2)oc(=O)n3C)cc(OC)c1OC	-0.1	0.7	-2.2	48.2*
COc1ccc(/C=C2\SC(=Nc3cc(C)cc(C)c3)NC2=O)c(OC)c1	-0.5	0.0	0.2	57.2*
Nc1ccc(O)c2c1C(=O)c1c(cccc1[N+](=O)[O-])C2=O	-0.6	0.5	88.2*	-0.1
Cc1ccccc1-n1c(-c2ccc(Cl)cc2Cl)n[nH]c1=S	1.9*	0.5	16.4	-2.8
COc1ccc(OCC(=O)Nc2ncc(Cc3ccc(Br)cc3)s2)cc1	0.8	-0.8	-158.8	1.0
O=C(N/N=C/c1c(O)ccc2ccccc12)C(=O)N1CCCC1	-0.2	0.8	-96.0	16.4
O=C(Cn1nnc2ccccc21)N/N=C/c1cc([N+](=O)[O-])ccc1O	-0.3	0.0	73.5*	8.7
Cc1cccc(C(C#N)c2cc(C)nc3ncnn23)c1 (stereo not given)	2.1*	-1.9	11.9	15.9
Cc1sc2nc(C)n3c(=O)[nH]nc3c2c1C	0.2	-0.8	3.0	11.7
SMILES	FBW7 activator	GPR151 ag	MITF primary	TEAD-YAP block
O=C(Nc1ccc(S(=O)(=O)NCc2cccnc2)cc1)c1ccco1	2.1*	-0.2	6.1	13.9
c1cncc(-c2nc3c4ccccc4nc(NCCCN4CCCCCC4)n3n2)c1	0.0	-0.1	-8.3	69.1*
Cc1ncc(CO)c(/C=N/Nc2ccc(C(F)(F)F)cc2[N+](=O)[O-])c1O	0.0	0.7	-9.7	4.1
COc1ccc(Br)c(C(=O)N/C(=C\c2cccc([N+](=O)[O-])c2)C(=O)Nc2ccc(Br)cc2)c1	-0.1	-0.4	9.3	9.3
COc1cc(NC(=O)C2COc3ccccc3C2)ccc1-c1cn[nH]c1 (stereo not given)	0.2	2.3	-0.7	1.9
O=C(Nc1cccc(NC(=O)c2ccco2)c1)c1ccco1	-0.1	0.5	2.9	1.7
COc1ccc(C2CC(c3c(-c4ccccc4)c4cc(Br)ccc4[nH]c3=O)=NN2C(C)=O)cc1 (stereo not given)	-0.2	1.6	1.8	15.5
N#Cc1ccccc1OCC(=O)N=Nc1c(O)[nH]c2ccc([N+](=O)[O-])cc12	-0.1	0.9	10.1	10.6
O=C(Cn1cnc([N+](=O)[O-])c1[N+](=O)[O-])Nc1cc(Oc2ccccc2)cc([N+](=O)[O-])c1	0.0	0.3	15.8	42.4*
COc1ccc(/C=N\NC(=O)C2=NNC(=O)C2C)cc1 (stereo not given)	-0.3	-0.7	7.3	36.0*
Cc1nnc(NC(=O)Cn2cnc3ccccc3c2=O)o1	-0.7	-1.2	28.5	2.5
O=C(NCCN1CCOCC1)c1ccc(N2CCCCCC2)c([N+](=O)[O-])c1	0.0	0.9	6.3	3.9
CC1CCCN(c2nc(CN3CCOCC3)nc3sc4c(c23)CCCC4)C1 (stereo not given)	0.0	-0.5	5.2	1.5
c1cn(Cc2ccc(Nc3nccc(-c4cncc(N5CCOCC5)c4)n3)cc2)cn1	0.3	0.2	2.9	68.2*
COc1ccc(C(=O)CC(=C=Cc2ccccc2)CC(=O)c2ccc(OC)cc2)cc1	-0.1	-1.7	9.9	-29.6
O=C(NC(=S)Nc1ccc(-c2nc3ccccc3o2)cc1)c1cccc(F)c1	0.0	-2.0	-13.8	-54.5
COc1cccc(C(=O)/C=C/Nc2ccccc2OC)c1	0.1	-6.5	2.0	64.0*
NC(=O)c1ccc(-c2nc(Nc3ccccc3)c3ncn(-c4ccsc4)c3n2)cc1	0.2	-0.1	16.0	50.3*
Cc1cccc(C)c1N(C)S(=O)(=O)c1ccc2[nH]cc(C(=O)NCc3cccnc3)c(=O)c2c1	0.0	2.5	-0.4	34.0*
CCN(CC)S(=O)(=O)c1ccc2c(c1)N(CC(=O)NC(C)C)C(=O)CO2	-0.1	0.6	6.0	0.0
CCOC(=O)c1c(NC(=O)CCCN2CCC(C)CC2)sc2c1CCCC2	0.1	-1.5	23.2	7.1
O=C(Nc1ccc(Cl)cc1)c1cc2ccccc2cc1NS(=O)(=O)c1ccccc1	0.2	1.2	11.0	53.4*
CCOC(=O)CSC1=C(C#N)C(c2ccco2)C(C(=O)Nc2ccccc2F)=C(C)N1 (stereo not given)	0.2	0.8	11.5	45.1*
CCOC(=O)c1csc2c1CCC/C2=N/OC(C)=O	1.3	-0.5	5.5	36.4*
NC(=O)CSc1nc(C2CCCCC2)nc2ccccc12	0.0	-0.1	0.0	2.7
CCOc1ccc(-n2cc(-c3ccccc3)c3c(NCc4ccc5c(c4)OCO5)ncnc32)cc1	-0.1	0.8	5.0	-0.2
O=C(N/N=C/c1ccc(O)cc1)c1cc(O)c(O)c(O)c1	-0.2	-0.3	59.3*	8.4
COc1cccc(C(=O)/C=C\Nc2ccc(C)cc2)c1	0.0	-6.7	-1.3	59.5*
CC(C)CC(=O)Nc1ccc(-c2cn3ccccc3n2)cc1	0.0	-3.0	6.7	40.6*
